Consider 14 compounds from PubChem BioAssay.

Assay [1] in a line: inhibitors of TNFa-induced NFkB p65 translocation, primary screen, imaging, HUVEC, MLSMR starter and 10KST1 sets (AID 438;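 active = inhibition above 20% together with a positive visual image hit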;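 also: compound added about 3h40 before a 20 min TNFalpha stimulation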;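 as to inhibition: signal is the nuclear over cytoplasmic p65 intensity ratio per well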). The following applies: HUVEC TNFa-induced p65 nuclear translocation; cell count: measured here: nuclei count (cytotoxicity indicator), at 2.08 µM; inhibition: at 2 µM, stronger effect = higher value, 0% TNFa-plus-vehicle, 100% no-TNFa wells.
Assay [2] can be described thus: inhibitors of mutant huntingtin aggregation, primary screen, imaging, exon1htt(103Q)mCFP cells, high-content imaging (AID 483;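 active = visual image review flags a hit and inhibition of aggregation exceeds 20%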;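 also: compound exposure lasted 3 days before fixation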;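 as to nuclei count: percent of the per-plate median nuclei count of sample wells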). The following applies: exon1htt(103Q)mCFP cell line, aggregate imaging, at 2 µM; inhibition of aggregation: stronger effect = higher value; nuclei count: measured here: cell count, toxicity.
Assay [3] is described as follows: inhibitors of E-selectin induction by TNFa, primary screen, imaging, HUVEC, immunofluorescence, MLSMR starter and 10KST1 sets (AID 487;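 active = visually confirmed hit in the image check and inhibition above 20%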;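 as to inhibition: signal is fraction of cell area covered by stained E-selectin grains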;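 as to nuclei count: 100% = median nuclei count of all wells on the same plate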). The following applies: HUVEC TNFalpha-induced E-selectin immunofluorescence imaging, at 2 µM; inhibition: stronger effect = higher value; nuclei count: measured here: cell number, toxicity.
Assay [4] deals with Voltage-gated potassium channel subunit beta-2 (Rattus norvegicus) (UniProt P62483). In words: KvBeta enzyme negative modulators, primary screen, biochemical, NADPH fluorescence (AID 622;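 active = fluorescence slope higher than the sample average by over 3 SD, cut at about -0.22 in these data, passing the limit was not always enough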;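 also: slope of raw intensity against log time taken from 70 to 1610 s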). The conditions noted are these: recombinant KvBeta, 4-cyanobenzaldehyde reduction, at 10 µM, stronger effect = higher value.
Assay [5] has the same target. In words: KvBeta positive modulators, primary screen, biochemical, NADPH fluorescence (AID 623;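 active = NADPH fluorescence slope more negative than the mean of all samples by about 3 SD, 99.7% confidence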;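 also: fluorescence intensity change per second fitted from 20 to 320 s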). The conditions noted are these: Recombinant KvBeta, NADPH fluorescence decrease slope, 10 min; at 10 µM; stronger effect = lower value.
Assay [6] has as its target Alpha-2C adrenergic receptor (Homo sapiens) (UniProt P18825). The experiment in a line: modulators of alpha2C/GIRK thallium flux, primary screen, cell-based, HEK293 alpha2C/GIRK1/2 (AID 624).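 Also: slope of fluorescence ratio to pre-addition baseline per second over 15 to 24 s.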 The following applies: thallium flux BTC fluorescence, at 10 µM, actives lie on both sides.
Assay [7] in a line: inhibitors of Sendai virus-induced IRF3 signaling, primary screen, TLR/RLR signaling modifier project, cell-based, Sendai virus stimulus, luciferase, 10K MLSCN set (AID 602276;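 active = inhibition at or above 50% at 10 µM; inactive = inhibition below 50%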;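 also: firefly luciferase from ISG56 promoter only with Renilla not read in this screen; 0% = Sendai virus plus DMSO and 100% = medium plus DMSO without virus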). The conditions noted are these: HEK293 RL24 IRF3 luciferase reporter, at 10 µM, stronger effect = higher value.
Assay [8] is described as follows: inhibitors of poly I:C-induced TLR3 signaling, primary screen, cell-based, poly I:C stimulus, luciferase, 10K MLSCN set (AID 602277;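 active = inhibition of the reporter signal at or above 50%; inactive = inhibition below 50%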). The following applies: HEK293-TLR3 RL24 IRF3 luciferase reporter, at 10 µM, stronger effect = higher value. (In general: A reporter such as luciferase makes a cellular process visible.)

Activity calls are given as the source filed them.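 The calls were made as follows, unless noted: active = fluorescence slope after compound addition differing from the mean of all screened samples at 99.7% confidence, in either direction; inactive = the rest.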

Voltage-gated potassium channel subunit beta-2 (Rattus norvegicus), sequence (P62483 whole entry, looked up): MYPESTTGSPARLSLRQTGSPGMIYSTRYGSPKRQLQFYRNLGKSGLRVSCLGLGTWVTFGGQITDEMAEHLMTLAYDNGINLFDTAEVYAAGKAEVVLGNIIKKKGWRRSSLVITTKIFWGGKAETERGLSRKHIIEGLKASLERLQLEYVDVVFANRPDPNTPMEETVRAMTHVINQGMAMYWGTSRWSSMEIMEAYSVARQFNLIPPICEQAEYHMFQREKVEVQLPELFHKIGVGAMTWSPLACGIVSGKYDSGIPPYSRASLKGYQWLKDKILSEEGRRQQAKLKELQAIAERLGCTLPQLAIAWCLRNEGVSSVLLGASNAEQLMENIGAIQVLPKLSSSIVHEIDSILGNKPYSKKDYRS
Alpha-2C adrenergic receptor (Homo sapiens), sequence (P18825 whole entry, looked up): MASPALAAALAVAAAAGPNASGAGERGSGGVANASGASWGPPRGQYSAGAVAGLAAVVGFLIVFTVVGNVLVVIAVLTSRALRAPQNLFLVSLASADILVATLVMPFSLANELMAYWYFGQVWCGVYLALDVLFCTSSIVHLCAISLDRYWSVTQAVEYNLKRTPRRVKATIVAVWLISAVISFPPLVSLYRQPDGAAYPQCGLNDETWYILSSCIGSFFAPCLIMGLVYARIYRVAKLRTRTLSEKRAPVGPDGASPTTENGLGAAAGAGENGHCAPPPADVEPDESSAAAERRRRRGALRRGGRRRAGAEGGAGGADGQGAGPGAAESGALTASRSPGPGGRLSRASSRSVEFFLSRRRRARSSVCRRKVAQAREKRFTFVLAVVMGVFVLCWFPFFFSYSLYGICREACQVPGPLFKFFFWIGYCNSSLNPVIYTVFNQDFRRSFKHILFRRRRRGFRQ

For orientation: inhibition means the change of the read-out against control, counted positive when it falls. On to `COc1ccc(C(=O)Cn2nnc(-c3cccs3)n2)cc1`, for which the cell count in assay [1] was 368. For the same compound, the inhibition was -7% (inactive) in assay [1], -0.6% (inactive) in assay [3], -2.35% (inactive) in assay [7] and -30.5% (inactive) in assay [8]. For the same compound, in assay [2], the inhibition of aggregation was 27.6% (inactive). Further, the nuclei count in assay [2] was 89.5%; in assay [3], 100%. Further, the fluorescence slope in assay [4] was -0.407 (inactive). Further, the NADPH fluorescence slope in assay [5] is -4.9e-05 (inactive). Moreover, the slope in assay [6] was 0.00512 (inactive).

In the case of `COc1cccc(C2CC(=O)Nc3cc4c(cc32)OCCO4)c1OC(C)C` (centres undefined), in assay [1], the cell count stood at 556. Further, the inhibition in assay [1] is 1.9% (inactive); in assay [3], -18.7% (inactive); in assay [7], 9.49% (inactive); in assay [8], 17.8% (inactive). Besides, the inhibition of aggregation in assay [2] was 7.2% (inactive). Also, the nuclei count in assay [2] was found to be 119%; in assay [3] it was 104%. Also, the fluorescence slope in assay [4] is -0.497 (inactive). For the same compound, the NADPH fluorescence slope in assay [5] is -6e-05 (inactive). Also, the slope in assay [6] is 0.00619 (inactive).

Consider `O=C(NCC1COc2ccccc2O1)C1CCCN(S(=O)(=O)c2cnc[nH]2)C1` (centres undefined), for which the cell count in assay [1] was 617. Moreover, the inhibition was 7.3% (inactive) in assay [1], -63.3% (inactive) in assay [3], 4.57% (inactive) in assay [7] and 24.5% (inactive) in assay [8]. For the same compound, the inhibition of aggregation in assay [2] was -15.6% (inactive). Moreover, the nuclei count was found to be 100% in assay [2] and 124% in assay [3]. The fluorescence slope in assay [4] was -0.501 (inactive). Further, in assay [5], the NADPH fluorescence slope is -2e-05 (inactive). Also, the slope in assay [6] is 0.00703 (inactive).

For `Cn1c(-c2ccc(C(C)(C)C)cc2)n[nH]c1=S`, the cell count in assay [1] amounted to 647. For the same compound, the inhibition in assay [1] is -5.8% (inactive); in assay [3] it was 47.5% (inactive); in assay [7], -11.8% (inactive); in assay [8] it was -25.2% (inactive). Moreover, the inhibition of aggregation in assay [2] was -4.8% (inactive). Besides, the nuclei count came out at 77.2% in assay [2] and 79.7% in assay [3]. Also, the fluorescence slope in assay [4] was -0.46 (inactive). Moreover, in assay [5], the NADPH fluorescence slope is -0.000112 (inactive). For the same compound, the slope in assay [6] was 0.00619 (inactive).

Take `CC(NS(=O)(=O)c1ccccc1)C(c1cccs1)N1CCN(C)CC1` (centres undefined): the cell count in assay [1] turned out to be 445. The inhibition in assay [1] is -6.7% (inactive); in assay [3], -262% (inactive); in assay [7] it was 20.5% (inactive); in assay [8], 36.2% (inactive). For the same compound, the inhibition of aggregation in assay [2] was -18.1% (inactive). Also, the nuclei count is 111% in assay [2] and 137% in assay [3]. Further, in assay [4], the fluorescence slope is -0.321 (inactive). In addition, the NADPH fluorescence slope in assay [5] was -9.7e-06 (inactive). Also, the slope in assay [6] was 0.00347 (inactive).

`O=C(CSc1n[nH]c(-c2cccs2)n1)N1CCN(S(=O)(=O)c2ccccc2)CC1`: in assay [1], the cell count is 785. Further, the inhibition in assay [1] was 13.3% (inactive); in assay [3], -77% (inactive); in assay [7], 17% (inactive); in assay [8] it was 28.7% (inactive). For the same compound, the inhibition of aggregation in assay [2] is 4.1% (inactive). In addition, the nuclei count turned out to be 104% in assay [2] and 140% in assay [3]. In assay [4], the fluorescence slope is -0.639 (inactive). Besides, in assay [5], the NADPH fluorescence slope was 3e-05 (inactive). Besides, the slope in assay [6] is 0.0053 (inactive).

For `CC1CCc2nn(CC(=O)NCc3ccc4c(c3)OCO4)cc2C1` (centres undefined), the cell count in assay [1] came out at 673. Further, the inhibition was -6.1% (inactive) in assay [1], -80.8% (inactive) in assay [3], 7.66% (inactive) in assay [7] and 18% (inactive) in assay [8]. For the same compound, the inhibition of aggregation in assay [2] is 1.1% (inactive). Moreover, the nuclei count worked out at 103% in assay [2] and 124% in assay [3]. Moreover, the fluorescence slope in assay [4] is -0.506 (inactive). Moreover, the NADPH fluorescence slope in assay [5] is -2.4e-05 (inactive). The slope in assay [6] is 0.00628 (inactive).

As to `COc1ccc(CC(=O)Nc2c3c(nn2-c2cccc(Cl)c2)CS(=O)C3)cc1` (centres undefined), in assay [1], the cell count turned out to be 466. The inhibition in assay [1] was 5.7% (inactive); in assay [3], -43.1% (inactive); in assay [7], 9.81% (inactive); in assay [8], 14.2% (inactive). For the same compound, the inhibition of aggregation in assay [2] was -8.1% (inactive). For the same compound, the nuclei count in assay [2] came to 101%; in assay [3], 87.6%. Further, the fluorescence slope in assay [4] was -0.492 (inactive). For the same compound, the NADPH fluorescence slope in assay [5] is 2.6e-05 (inactive). In addition, the slope in assay [6] was 0.00562 (inactive).

For `Cn1c(=O)c(=O)n(C)c2cc(S(=O)(=O)Nc3ccc4c(c3)OCCO4)ccc21`, in assay [1], the cell count amounted to 354. The inhibition is -1.2% (inactive) in assay [1], -21.4% (inactive) in assay [3], 45.1% (inactive) in assay [7] and 35.8% (inactive) in assay [8]. Moreover, in assay [2], the inhibition of aggregation was -18.4% (inactive). For the same compound, the nuclei count in assay [2] worked out at 106%; in assay [3], 108%. In assay [4], the fluorescence slope was -0.421 (inactive). In assay [5], the NADPH fluorescence slope was -5.4e-05 (inactive). Besides, the slope in assay [6] was 0.00519 (inactive).

Regarding `COc1ccc(N2CCN(C(c3ccccc3)c3sc4nc(C)nn4c3O)CC2)cc1` (centres undefined), the cell count in assay [1] worked out at 694. The inhibition in assay [1] was -12.9% (inactive); in assay [3], -21.7% (inactive); in assay [7], 8.1% (inactive); in assay [8] it was 11.1% (inactive). Also, in assay [2], the inhibition of aggregation was -0.9% (inactive). The nuclei count in assay [2] stood at 112%; in assay [3], 96.4%. For the same compound, the fluorescence slope in assay [4] is -0.452 (inactive). Also, the NADPH fluorescence slope in assay [5] is -4.8e-05 (inactive). Moreover, the slope in assay [6] is 0.00526 (inactive).

As for `O=C(c1ccco1)N1CCN(S(=O)(=O)c2ccc(Oc3ccccc3)cc2)CC1`, in assay [1], the cell count worked out at 243. The inhibition was 22.6% (inactive) in assay [1], -81.4% (inactive) in assay [3], 5.47% (inactive) in assay [7] and -52.2% (inactive) in assay [8]. Moreover, the inhibition of aggregation in assay [2] is -4.9% (inactive). For the same compound, the figures for the nuclei count in assay [2] and in assay [3] were 77.4% and 111%, respectively. For the same compound, the fluorescence slope in assay [4] is -0.519 (inactive). Also, the NADPH fluorescence slope in assay [5] was 2.5e-06 (inactive). Moreover, the slope in assay [6] was 0.00632 (inactive).

Regarding `CCOCCCNC(=O)Cn1ncc2c(=O)oc3ccccc3c21`, the cell count in assay [1] was found to be 651. For the same compound, the inhibition in assay [1] was -13.4% (inactive); in assay [3], -32.1% (inactive); in assay [7] it was 5.54% (inactive); in assay [8] it was 30.9% (inactive). Further, the inhibition of aggregation in assay [2] is -20.1% (inactive). The nuclei count came out at 98.5% in assay [2] and 104% in assay [3]. Also, in assay [4], the fluorescence slope was -0.586 (inactive). In addition, the NADPH fluorescence slope in assay [5] was -1.8e-05 (inactive). In addition, the slope in assay [6] was 0.00598 (inactive).

Turning to `CN(C1CCCCC1)S(=O)(=O)c1ccc(NC(=O)c2ccco2)cc1`, the cell count in assay [1] was 301. Further, the inhibition in assay [1] was 2.8% (inactive); in assay [3], -28.1% (inactive); in assay [7], 4.93% (inactive); in assay [8], -6.73% (inactive). Further, the inhibition of aggregation in assay [2] is -6.6% (inactive). In addition, the figures for the nuclei count in assay [2] and in assay [3] were 106% and 112%, respectively. Also, the fluorescence slope in assay [4] was -0.399 (inactive). In addition, the NADPH fluorescence slope in assay [5] was -4.1e-05 (inactive). Further, the slope in assay [6] is 0.00468 (inactive).

Take `CCCn1c(=NC(C)=O)c(C#N)cc2c(=O)n3cccc(C)c3nc21`: the cell count in assay [1] worked out at 462. The inhibition was -0.9% (inactive) in assay [1], -35.4% (inactive) in assay [3], -11.4% (inactive) in assay [7] and 1.19% (inactive) in assay [8]. Further, the inhibition of aggregation in assay [2] was 0.6% (inactive). Also, the nuclei count in assay [2] was 99.9%; in assay [3], 131%. For the same compound, the fluorescence slope in assay [4] was -0.0531 (inactive). Besides, in assay [5], the NADPH fluorescence slope is -1e-05 (inactive). Moreover, the slope in assay [6] was 0.0086 (inactive).
